Assay results as given in PubChem BioAssay.
Activity calls are given as the source filed them.

What was measured:
[1] = tested on: Human papillomavirus type 1a protein E7 (residues 44-93); experiment: small molecules binding HPV E7 44-93 – biochemical, small-molecule microarray, residues 44-93, 635 nm fluorescence, primary screen (AID 1108); conditions: fluorescence 635 nm, higher = more signal;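 note: E7 fragment applied at 1 µg/mL in TBST for 1 h at 4 C; score combines spot fluorescence with its signal to noise ratio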
[2] = hepatitis C replication reporter changes, two-sided – Huh7 cells, luciferase reporter, HCV replication inhibitor project, primary screen (AID 1109); conditions: Huh7 HCV replicon luciferase reporter, 48 h; higher = more signal;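 note: huh7 hepatoma cells harbouring a luciferase neomycin HCV replicon reporter; luciferase luminescence as measure of HCV replicon replication; test concentration not given here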
[3] = target: Left-right determination factor 2 (Homo sapiens) (UniProt O00292); experiment: small molecules binding LEFTY2 protein – biochemical, small-molecule microarray, 635 nm fluorescence scan, primary screen (AID 1110); conditions: higher = more signal
[4] = target: Calmodulin-1 (Homo sapiens) (UniProt P0DP23); experiment: small molecules binding calmodulin-1 with EGTA – biochemical, small-molecule microarray, Cy5-labelled CALM1, profiling panel (AID 1111); conditions: Cy5-CALM1 binding fluorescence, higher = more signal;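 note: labelled calmodulin applied in Tris saline Tween buffer holding calcium plus EGTA and DTT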
[5] = target: Calmodulin-1 (Homo sapiens) (UniProt P0DP23); experiment: small molecules binding Ca-loaded calmodulin-1 – biochemical, small-molecule microarray, Cy5-labelled CALM1, plus calcium, artefact control for SMM control-protein annotation, profiling panel (AID 1112); conditions: Cy5-CALM1 binding fluorescence, higher = more signal;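 note: score merges spot fluorescence with signal to noise from triplicate slides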
[6] = probe aWnt5a binding to arrayed compounds – biochemical, biotinylated probe, 635/667 nm fluorescence, primary screen (AID 1113); conditions: small-molecule microarray, higher = more signal;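 note: score merges 667 nm fluorescence intensity with signal-to-noise per printed feature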
[7] = probe aShh binding to arrayed compounds – biochemical, biotinylated probe, 635/667 nm fluorescence, primary screen (AID 1114); conditions: small-molecule microarray, higher = more signal;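 note: probe is biotin-labelled aShh protein from a stem cell growth factor screen; measures binding of labelled protein to compounds printed on the slide; score merges feature fluorescence at 667 nm with signal-to-noise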
[8] = probe aNog binding to arrayed compounds – biochemical, biotinylated probe, 635/667 nm fluorescence, primary screen (AID 1115); conditions: small-molecule microarray, higher = more signal;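 note: probe is biotinylated aNog protein used at 0.15 µg/mL for 1 h at 4 C; z-score combines 667 nm fluorescence of each spot with its signal to noise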
[9] = target: Torsin-1A-interacting protein 1 (Homo sapiens) (UniProt Q5JTV8); experiment: compound microarray binding of lysate hLAP1 – cell lysate, small-molecule microarray, COS7 lysate, 635/667 nm fluorescence, primary screen (AID 1116); conditions: 635 nm fluorescence, higher = more signal
[10] = target: Alpha-bungarotoxin (Bungarus multicinctus) (UniProt P60615); experiment: compounds binding labelled alpha-BTX control protein – biochemical, small-molecule microarray, Alexa647 label, 635/667 nm fluorescence, artefact control for SMM control protein annotation, profiling panel (AID 1117); conditions: alpha-BTX-A647 binding fluorescence, higher = more signal
Albumin (Bos taurus) = Albumin (Bos taurus) (UniProt P02769); experiment: compounds binding labelled BSA control protein – biochemical, small-molecule microarray, Alexa647 label, 635/667 nm fluorescence, artefact control for SMM control protein annotation, profiling panel (AID 1118); conditions: BSA-A647 binding, fluorescence 635 nm, higher = more signal;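 note: score merges 667 nm emission intensity and signal-to-noise per printed compound spot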
[11] = probe aXIP binding to arrayed compounds – biochemical, NeuroSMM set, 635/667 nm fluorescence, primary screen (AID 1119); conditions: small-molecule microarray, higher = more signal, called active from +8 up or from −8 down;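 note: probe is the protein aXip251-270 applied at 1 µg/mL to compound-printed slides; binding of probe to printed compounds measured as 667 nm fluorescence plus signal to noise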
[12] = probe aNOTCH3 binding on compound microarray – biochemical, small-molecule microarray, 635/667 nm fluorescence, primary screen (AID 1120); conditions: higher = more signal;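 note: probe is a biotin-tagged antibody raised against NOTCH3 rather than NOTCH3 protein; score merges spot fluorescence near 667 nm with spot signal to noise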
[13] = probe aNOTCH2 binding on compound microarray – biochemical, small-molecule microarray, 635/667 nm fluorescence, primary screen (AID 1121); conditions: higher = more signal;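 note: score merges feature fluorescence read at 667 nm with its signal to noise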
[14] = target: Carbonic anhydrase 2 (Homo sapiens) (UniProt P00918); experiment: compounds binding carbonic anhydrase 2 – biochemical, small-molecule microarray, Alexa647-labelled CAII, profiling panel (AID 1122); conditions: CAII-A647 binding fluorescence, higher = more signal
[15] = COS7 lysate on small-molecule microarray, probe aHis, 635 nm (AID 1123); conditions: COS7 cell lysate, fluorescence, higher = more signal;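 note: z-score combines 667nm fluorescence intensity with signal-to-noise per printed compound spot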
[16] = probe aLAP1 signal on lysate-treated microarray – cell lysate, small-molecule microarray, COS7 lysate, primary screen (AID 1124); conditions: probe aLAP1, fluorescence, higher = more signal;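 note: lysate comes from COS7 cells expressing LAP1 and is applied at 0.3 µg/mL; score merges spot fluorescence near 667 nm with signal-to-noise over triplicate slides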
Sam68 (KHDRBS1) = experiment: compounds binding KHDRBS1 protein – biochemical, small-molecule microarray, 635 nm fluorescence, primary screen (AID 1125); conditions: higher = more signal;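 note: score merges 667 nm channel intensity with signal to noise over triplicate slides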
[17] = tested on: Chordin-like protein 2 (CHRDL2); experiment: compounds binding chordin-like 2 – biochemical, small-molecule microarray, 635 nm fluorescence, primary screen (AID 1126); conditions: fluorescence 635 nm, higher = more signal;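 note: printed compound slides probed with Chrdl2 protein at 4 µg/mL for 1 h at 4 C; score merges 667 nm emission intensity with signal to noise over three replicate slides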
[18] = target: Concanavalin-A (Canavalia ensiformis) (UniProt P02866); experiment: compounds binding concanavalin A lectin – biochemical, small-molecule microarray, Alexa647 label, 635 nm, artefact control for SMM control protein annotation, primary screen (AID 1127); conditions: ConA-A647 binding fluorescence, higher = more signal;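 note: z combines 667 nm emission intensity with signal-to-noise across three replicate slides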
Concanavalin-A (Canavalia ensiformis), sequence (P02866 whole entry, looked up): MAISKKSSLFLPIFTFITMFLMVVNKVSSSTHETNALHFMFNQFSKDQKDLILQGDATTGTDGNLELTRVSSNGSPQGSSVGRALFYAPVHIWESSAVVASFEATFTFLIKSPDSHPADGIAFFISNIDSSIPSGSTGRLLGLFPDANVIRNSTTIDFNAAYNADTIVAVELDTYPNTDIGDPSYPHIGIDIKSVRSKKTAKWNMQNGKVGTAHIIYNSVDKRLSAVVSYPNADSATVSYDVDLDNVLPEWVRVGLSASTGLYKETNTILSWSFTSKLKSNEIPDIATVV

Alpha-bungarotoxin (Bungarus multicinctus), sequence (P60615 whole entry, looked up): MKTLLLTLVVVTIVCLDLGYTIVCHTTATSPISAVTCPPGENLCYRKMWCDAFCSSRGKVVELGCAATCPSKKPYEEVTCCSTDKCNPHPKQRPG
Torsin-1A-interacting protein 1 (Homo sapiens), sequence (Q5JTV8 whole entry, looked up): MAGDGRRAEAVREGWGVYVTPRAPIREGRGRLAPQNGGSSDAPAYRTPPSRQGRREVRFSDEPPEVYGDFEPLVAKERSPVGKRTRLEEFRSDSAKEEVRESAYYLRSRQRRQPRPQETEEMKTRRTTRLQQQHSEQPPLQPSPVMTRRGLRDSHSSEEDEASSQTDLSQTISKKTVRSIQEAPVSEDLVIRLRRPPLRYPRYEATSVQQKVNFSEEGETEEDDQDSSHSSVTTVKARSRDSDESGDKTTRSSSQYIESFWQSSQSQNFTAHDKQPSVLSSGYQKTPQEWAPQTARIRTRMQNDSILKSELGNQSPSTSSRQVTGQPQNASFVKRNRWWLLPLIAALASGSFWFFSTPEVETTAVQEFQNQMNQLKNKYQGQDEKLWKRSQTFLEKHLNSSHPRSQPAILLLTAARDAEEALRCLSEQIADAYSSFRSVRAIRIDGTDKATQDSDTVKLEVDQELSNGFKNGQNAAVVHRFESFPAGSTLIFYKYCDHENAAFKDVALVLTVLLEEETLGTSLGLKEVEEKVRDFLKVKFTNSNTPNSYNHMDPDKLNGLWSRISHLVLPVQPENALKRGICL
Albumin (Bos taurus), sequence (P02769 whole entry, looked up): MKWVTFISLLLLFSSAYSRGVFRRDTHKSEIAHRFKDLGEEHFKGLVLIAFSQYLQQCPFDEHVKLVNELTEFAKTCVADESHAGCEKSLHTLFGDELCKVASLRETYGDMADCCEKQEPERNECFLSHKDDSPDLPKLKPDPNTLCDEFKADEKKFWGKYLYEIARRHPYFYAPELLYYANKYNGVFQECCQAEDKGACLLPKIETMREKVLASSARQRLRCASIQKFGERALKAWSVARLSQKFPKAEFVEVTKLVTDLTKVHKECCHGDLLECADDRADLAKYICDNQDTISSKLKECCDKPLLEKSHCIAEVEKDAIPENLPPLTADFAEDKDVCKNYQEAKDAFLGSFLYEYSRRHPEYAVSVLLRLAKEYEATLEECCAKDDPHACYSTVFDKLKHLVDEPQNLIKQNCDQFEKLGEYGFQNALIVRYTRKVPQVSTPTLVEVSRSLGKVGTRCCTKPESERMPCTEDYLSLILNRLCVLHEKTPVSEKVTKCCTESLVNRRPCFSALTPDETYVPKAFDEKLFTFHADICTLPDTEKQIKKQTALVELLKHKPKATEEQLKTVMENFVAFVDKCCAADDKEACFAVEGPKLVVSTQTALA
Left-right determination factor 2 (Homo sapiens), sequence (O00292 whole entry, looked up): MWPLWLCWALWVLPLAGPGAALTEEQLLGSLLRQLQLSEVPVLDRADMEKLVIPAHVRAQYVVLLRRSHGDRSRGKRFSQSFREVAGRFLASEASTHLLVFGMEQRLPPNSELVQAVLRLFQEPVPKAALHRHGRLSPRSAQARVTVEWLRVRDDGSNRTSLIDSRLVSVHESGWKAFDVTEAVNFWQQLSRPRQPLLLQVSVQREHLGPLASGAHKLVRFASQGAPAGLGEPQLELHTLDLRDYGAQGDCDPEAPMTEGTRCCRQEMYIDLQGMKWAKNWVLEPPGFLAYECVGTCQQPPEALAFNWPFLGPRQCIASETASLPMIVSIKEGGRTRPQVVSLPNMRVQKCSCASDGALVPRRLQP

| SMILES | composite z-score [1] | z-score [2] | composite z-score [3] | composite z-score [4] | composite z-score [5] | composite z-score [6] | composite z-score [7] | composite z-score [8] | composite z-score [9] | composite z-score [10] | composite z-score (Albumin (Bos taurus)) | composite Z-score [11] | composite z-score [12] | composite z-score [13] | composite z-score [14] | composite z-score [15] | composite z-score [16] | composite z-score (Sam68 (KHDRBS1)) | composite z-score [17] | composite z-score [18] |
| --- | --- | --- | --- | --- | --- | --- | --- | --- | --- | --- | --- | --- | --- | --- | --- | --- | --- | --- | --- | --- |
| C=CCC(OC(C)=O)[C@@H]1[C@@H](N(Cc2ccc(-c3ccccc3)cc2)C(=O)Cc2ccc(F)cc2)c2cc(OCCCO)ccc2N1C(=O)Cc1ccc2ccccc2c1 (stereo not given in full) | -0.333 | 0.482 | 0.0808 | 1.07 | 0.743 | 0.0495 | -0.153 | 0.0335 | 0.542 | -0.0297 | 0.232 | -0.34 (inactive) | -0.0931 | -0.046 | 0.244 | 1.29 | 0.201 | -0.869 | -0.353 | -0.474 |
| O=C1C2C=CC(C(O)c3ccco3)N(Nc3ccccc3)C2C(=O)N1c1ccccc1 (stereo not given) | -0.335 | 0.305 | -0.756 | -0.136 | 0.245 | -0.006 | 0.0121 | 0.181 | -0.479 | -0.0188 | 0.507 | 0.0089 (inactive) | -0.153 | -0.141 | 0.757 | 0.467 | -0.102 | -0.161 | -0.727 | -0.222 |
| CC(C)[C@H]1NC(=O)[C@@]23C(=O)N[C@@H](Cc4ccccc4)C2[C@H](C)[C@@]2(C)O[C@H]2C3/C=C/CCC/C=C/CNC(=O)[C@H](Cc2ccccc2)NC1=O (stereo not given in full) | 1.41 | -0.565 | -0.0883 | -0.773 | -0.806 | -0.148 | -0.156 | -0.455 | -0.148 | -0.498 | 0.347 | -0.0159 (inactive) | -0.213 | -0.131 | 0.427 | 0.892 | -0.0328 | 0.86 | 0.213 | -0.464 |
| CCCCC(=C=CC[C@H](O)c1ccc(OCCO)cc1)C[C@H](O)COCc1ccccc1 | 0.383 | -1.77 | -0.233 | -0.567 | -0.377 | -0.0685 | 0.14 | -0.0168 | 0.941 | 0.134 | -0.276 | 0.154 (inactive) | -0.163 | -0.164 | 0.7 | 1.19 | 0.271 | 0.549 | -0.371 | -0.434 |
| CN1C(=O)C2C(C1=O)C1C=C(CCCO)C2C(c2cccs2)N1Cc1cc2c(cc1Br)OCO2 (stereo not given) | 1.44 | -1.22 | 0.772 | 1.89 | 0.658 | 0.184 | 0.131 | -0.373 | 2.29 | 1.7 | 1.01 | 1.13 (inactive) | 0.323 | -0.144 | 0.805 | 2.24 | 1.09 | 1.3 | 0.171 | 1.18 |
| COc1cc2c(cc1O)C(c1cccs1)N(Cc1sc3ccccc3c1Cl)CC2 (stereo not given) | 1.48 | -1.7 | 0.659 | 1.66 | 0.334 | -0.0345 | 0.199 | 0.593 | 1.33 | 1.87 | 0.931 | -0.818 (inactive) | 0.173 | 0.0294 | 0.587 | 2.04 | 1.17 | 1.3 | 0.613 | 1.07 |
| CC(C)C(CO)N1C(=O)[C@@H]2[C@H]3C(=O)OCC=C[C@H]3OC23C=CCN(C(C)(C)C)C(=O)[C@@H]13 (stereo not given in full) | -1.27 | -0.425 | -0.15 | -0.907 | -1.43 | -0.204 | 0.0725 | -0.133 | -0.809 | -0.0022 | -0.0498 | -0.343 (inactive) | -0.252 | -0.168 | 0.409 | -0.843 | -0.495 | -1.41 | -0.109 | 0.0282 |
| CN(C)CCCC[C@@H]1NC(=O)[C@@H]2C[C@H](C(=O)O)[C@H](c3cccc(OCCO)c3)N2C1=O | -0.927 | -0.282 | -0.43 | -0.832 | -0.238 | -0.0179 | -0.0793 | -0.375 | -0.657 | -0.676 | 0.0812 | 0.627 (inactive) | -0.0914 | -0.116 | 0.198 | 0.491 | -0.0644 | -0.936 | 0.217 | 0.567 |
| CN1C=C(C(=O)OCCS(C)(=O)=O)C(C(=O)OCCS(C)(=O)=O)=CC(c2ccc(CO)cc2)=CC1c1cccs1 (stereo not given) | 0.229 | 0.19 | 0.0843 | -0.165 | -0.388 | -0.0405 | 0.0062 | 0.304 | 1.46 | 0.821 | 0.232 | 0.142 (inactive) | 0.0026 | -0.0936 | 0.812 | 0.848 | 0.279 | 0.645 | 0.318 | 0.64 |
| CN(C)C(=O)[C@@]1(CCC(=O)OC(C)(C)C)N=C(c2ccc(OCCCO)cc2)O[C@H]1c1ccccc1CN=[N+]=[N-] | 1.5 | -1.61 | -0.9 | 1.18 | 0.0572 | 0.0044 | 0.579 | 1.32 | 2.74 | 0.548 | 1 | -0.181 (inactive) | -0.0111 | -0.0206 | 0.825 | 3.22 | 0.626 | 1.29 | -0.409 | 0.613 |
| C=CCC(OC(C)=O)[C@@H]1[C@@H](N(Cc2ccc(-c3ccccc3)cc2)C(=O)c2ccc(C)cc2)c2cc(OCCCO)ccc2N1C(=O)Cc1ccc2ccccc2c1 (stereo not given in full) | -0.579 | -0.588 | -0.0611 | -0.117 | 0.53 | -0.0794 | -0.349 | 0.0127 | 1.68 | 0.0941 | 0.233 | -0.645 (inactive) | -0.0362 | -0.159 | -0.14 | 0.772 | -0.0769 | -0.106 | 0.248 | 0.202 |
